# PLC-beta3 inh – blocks human PLC-beta3 enzyme activity; AID 720704; 0.18% of 370,000 active; Purified PLC-beta3, fluorogenic substrate, fluorescence; Q01970; inhibition, % at 12.2 µM
# sPLA2-III inh – Blocks human group III sPLA2 activity. Q9NZ20. QFRET BODIPY PC-A2 liposome hydrolysis, fluorescence. inhibition, % at 12.2 µM. 0.56% of 370,000 active. AID 743126;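 active = inhibition above mean plus 3 SD of compounds lying within the high and low control bounds, cut at about 19% in these data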
# Target sequence (Q9NZ20 whole entry, looked up): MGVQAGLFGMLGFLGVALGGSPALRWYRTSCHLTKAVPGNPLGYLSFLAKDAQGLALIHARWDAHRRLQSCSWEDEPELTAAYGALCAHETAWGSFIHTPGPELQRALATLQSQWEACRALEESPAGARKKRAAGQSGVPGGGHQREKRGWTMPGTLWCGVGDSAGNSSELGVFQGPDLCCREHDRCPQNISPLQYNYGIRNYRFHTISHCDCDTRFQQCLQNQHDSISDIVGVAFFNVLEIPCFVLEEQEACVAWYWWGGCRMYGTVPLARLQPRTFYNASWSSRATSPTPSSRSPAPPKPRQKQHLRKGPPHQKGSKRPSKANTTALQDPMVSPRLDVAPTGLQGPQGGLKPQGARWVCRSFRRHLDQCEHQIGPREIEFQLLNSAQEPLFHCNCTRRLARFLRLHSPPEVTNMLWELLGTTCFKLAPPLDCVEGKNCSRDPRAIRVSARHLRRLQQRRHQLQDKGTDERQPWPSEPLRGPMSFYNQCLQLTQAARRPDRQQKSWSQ
# HIF activator – HIF pathway transcriptional activation; U2OS HRE-luciferase reporter, luminescence; normalized: DMSO 0%, desferrioxamine 100%; activation, % at 7.5 µM (by protocol); 0.32% of 300,000 active;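 active = mean activation of at least 10% of the iron chelator positive control signal, with at least half of replicates also reaching 10%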
# CR mimetic SO – lowers age-related superoxide in aged yeast cells; S. cerevisiae aged cells, superoxide DHE fluorescence; hits give low values; superoxide response (% of plate mean), % at 10 µM; 0.18% of 330,000 active; AID 2690;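 active = superoxide response under a set limit, about three screen SD below normal, cut at about 65% in these data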;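 also: yeast aged for seven days with compound at 30 °C before DHE staining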
# AHR activator – activates the human aryl hydrocarbon receptor; activation, % at 5 µM; AHR-responsive luciferase reporter cells, luminescence; P35869; 2.5% of 320,000 active; AID 2796; in the data active = activation above about 47%
# PLC-gamma1 inh – blocks human PLC-gamma1 enzyme activity; purified PLC-gamma1, fluorogenic substrate, fluorescence; inhibition, % at 12.2 µM; 0.84% of 370,000 active; P19174; AID 720700; in the data active = inhibition above about 9.5%
# PLCg1 ctr – inhibits human PLC-gamma1 in PLC-beta3 counter-screen; shares compounds with PLC-gamma1 inh; purified PLC-gamma1, fluorogenic substrate, fluorescence; inhibition, % at 12.3 µM; 3.1% of 3,300 active; AID 743258; in the data active = inhibition above about 9.5%
# PLCb3 confirm – human PLC-beta3 inhibition, confirmation | shares compounds with PLC-gamma1 inh | purified PLC-beta3, fluorogenic substrate fluorescence | inhibition, % at 12.3 µM | 1% of 3,300 active
# A number is an active result; 0 = inactive; - = no result shown. This is a sample that favours compounds with a hit; in the whole collection about 3.9% have one here. Rule as the data show it, unless noted: active = inhibition above about 11%; inactive = the rest.
SMILES,PLC-beta3 inh,sPLA2-III inh,HIF activator,CR mimetic SO,AHR activator,PLC-gamma1 inh,PLCg1 ctr,PLCb3 confirm
CCOC(=O)Nc1cc(=O)c([N+](=O)[O-])c(N)[nH]1,12.7,0,-,-,-,0,0,0
CC1=CC(C)(C)Nc2ccc(OC(=O)CN3C(=O)c4ccccc4C3=O)cc21,0,0,0,0,0,0,-,-
Cc1nc([N+](=O)[O-])c(Br)n1CC(=O)c1ccc(Cl)cc1,0,0,0,0,0,9.7,0,0
COc1ccc2c(c1)CCCC21NC(=O)N(CC(=O)c2cc(F)ccc2F)C1=O (stereo not given),0,0,-,0,0,0,-,-
CCc1nc2ccc(C(=O)Nc3cccc(OCC(=O)N(C)C)c3)cn2c1N(C)Cc1cc2ccccc2s1,0,0,-,-,-,0,-,-
CCOc1cc(/C=C2\C(=O)N(c3ccc(C(N)=O)cc3)N=C2C)ccc1OC(=O)c1cccs1,-,-,0,0,0,-,-,-
CCOC(=O)N/N=C/c1cccc(Cl)c1Cl,0,0,0,0,0,0,-,-
COc1ccccc1N1CC(C(=O)Nc2ccc(N3CCOCC3)cc2)CC1=O (stereo not given),0,0,-,0,0,11,0,0
CC(C)(C)OC(=O)N1CCC(N[C@@H](Cc2ccccc2)C(=O)NCCc2c[nH]c3ccccc23)(C(=O)NC2CCCCC2)CC1,0,0,-,-,-,0,-,-
CCCCN1CNC(=S)N(c2ccccc2OCC)C1,0,0,0,0,0,11.2,0,0
COc1cc(OC)cc(C(=O)NNC(=O)C(CCC(N)=O)NS(=O)(=O)c2ccc(Cl)cc2)c1 (stereo not given),0,0,-,-,-,0,-,-
NC(N)=NC(N)=Nc1ccc(SC(F)(F)F)cc1,0,0,0,0,0,10.9,0,0
CSCCC(NC(=O)c1ccc(Cl)cc1Cl)C(=O)N1CCN(C(=O)c2ccccc2)CC1 (stereo not given),0,0,-,-,-,11,0,0
CNc1ncc(C(=O)C(C)(C)C)s1,0,0,0,0,0,11,0,0
COC(=O)c1ccc(OCCOc2ccccc2)cc1,0,0,0,0,0,11,0,0
CCOc1ccc(-c2n[nH]c(C)c2Oc2ccccc2OC)c(O)c1,0,0,0,0,0,9.6,0,0
COCC(=O)Nc1ccc2c(c1)C(=O)N(C)[C@@H]1CC[C@@H](CC(=O)OC)O[C@H]1CO2,0,0,-,-,-,0,-,-
CCN1C/C(=C\c2cccc([N+](=O)[O-])c2)C(=O)/C(=C/c2cccc([N+](=O)[O-])c2)C1,0,0,-,-,-,12,0,0
CCOc1ccc(S(=O)(=O)Nc2cc(Cl)ccc2O)cc1,0,0,0,0,0,13,0,0
CC(=O)c1coc2c1cc(O)c1ccccc12,0,0,0,0,0,0,-,-
CC(C)(N[C@@H](Cc1ccccc1)C(=O)NCC(c1ccccc1)c1ccccc1)C(=O)NC1CCCCC1,0,0,-,-,-,0,-,-
O=C(C[n+]1cccc(CNC(=O)c2ccc(OC(F)F)cc2)c1)Nc1cccc(C(F)(F)F)c1,11.8,0,0,0,0,0,0,0
O=C(NN=C1c2ccccc2-c2ccccc21)c1ccccc1Br,0,0,0,0,0,0,-,-
CC(=O)c1c(C)nc2ccc(Br)cc2c1-c1ccccc1,0,0,0,0,0,0,-,-
Cc1ccc(C(=O)n2c3ccccc3c3ccccc32)cc1,0,0,0,0,0,0,-,-
SMILES,PLC-beta3 inh,sPLA2-III inh,HIF activator,CR mimetic SO,AHR activator,PLC-gamma1 inh,PLCg1 ctr,PLCb3 confirm
COc1ccc(C(=O)Cn2c(C)nc([N+](=O)[O-])c2Br)cc1,0,0,0,0,0,0,-,-
CCOc1ccccc1C(=O)NN1CCOCC1,0,0,0,0,0,0,-,-
Cc1cccc(CSc2nnc(-c3cnccn3)n2C)c1,0,0,0,0,0,12,0,0
CCCCCCCOC(=O)C[N+](C)(C)CCOC1CC2CCC1(C)C2(C)C (stereo not given),0,0,0,-,-,9.9,0,0
CN1CCN(NC(=O)/C=C/c2cccc([N+](=O)[O-])c2)CC1,0,0,0,0,0,12,0,0
Cn1c(SCC(=O)N2CCOCC2)nnc1-c1ccccc1,12,0,0,0,0,0,0,0
O=Cc1cc(N=Nc2ccc(S(=O)(=O)O)cc2)ccc1O,0,0,0,0,0,13.7,16.0,0
O=C1CC(CC(=O)N/N=C/c2ccccc2[N+](=O)[O-])=NN1,0,0,0,0,47,13,0,0
CCOc1ccc(NC(=O)CN(C)C(=O)c2ccc(C)o2)cc1OCC,0,0,0,0,0,15.0,0,0
c1ccc2c(c1)-c1nc3ccccc3cc1C2N1CCCCC1 (stereo not given),0,0,-,-,-,0,-,-
Cc1cc(NC(=O)C2CC(c3ccc(Cl)cc3)=NO2)no1 (stereo not given),12,0,0,0,0,0,0,0
O=C(NCCCN1CCCCC1)C1CCC(CNS(=O)(=O)c2cccc3nsnc23)CC1 (stereo not given),0,0,0,0,0,10.3,0,0
O=c1cc(-c2ccc([N+](=O)[O-])cc2)nc2cc(-c3ccc(Cl)cc3)[nH]n12,-,-,-,0,0,-,-,-
Cc1ccc(CNC(=O)CCCC(=O)O)cc1,11,0,0,0,0,0,0,0
COC(C(=O)NNS(=O)(=O)c1ccc([N+](=O)[O-])cc1)c1ccccc1 (stereo not given),0,0,0,0,0,12.5,0,0
O=C(NC1CCCC1)C(c1ccccc1)N(C(=O)c1csnn1)c1ccccc1F (stereo not given),0,0,0,0,0,9.9,0,0
COc1cccc(OC)c1C(=O)Nc1ccc(S(=O)(=O)Nc2ncccn2)cc1,0,0,0,0,0,0,-,-
COc1ccccc1CC(=O)Nc1cc(OC)c(NC(=O)c2ccccc2)cc1OC,0,0,0,0,0,0,-,-
Cn1c(COc2ccccc2)nnc1SCC(=O)Nc1ccccc1-c1ccccc1,0,0,-,-,-,0,-,-
COc1ccc([C@@]2(C(C)C)ON(c3ccccc3C(F)(F)F)C2=O)cc1,0,0,-,0,0,0,-,-
Cc1ccc(NC(=O)CCC(=O)OCC(=O)c2ccc(Oc3ccc([N+](=O)[O-])cc3)cc2)cc1C,0,0,0,0,0,11,0,0
Cc1cccc(Nc2nnc(SCc3cn4ccsc4n3)s2)c1,0,0,0,0,0,10,0,0
CNC(=O)NC1CCCc2ccccc21 (stereo not given),0,0,0,0,0,10.9,0,0
Cn1c(SCc2ccccn2)nnc1-c1cnccn1,0,0,0,0,0,0,-,-
COCc1[nH]nc2c1C(c1ccc3c(c1)OCO3)N(Cc1ccccc1)C2=O (stereo not given),0,0,-,-,-,0,-,-
CC(C)(C)OC(=O)C[C@@H]1C/C=C\C[C@H](CC(=O)N(CCO)Cc2ccccc2)C(=O)NCCOC1=O,17,0,-,0,0,0,0,0

# Screening results as filed in PubChem.
